Compound activity deposited in PubChem by National Center for Advancing Translational Sciences (NCATS).
GLP1R cytotox = cytotoxic in the GLP-1 receptor inverse agonist counter-screen; HEK293 cAMP-luciferase reporter cells, luminescence, 24 h; Potency, µM (doses to about 38.3 µM), without a hit: top-dose activity change, negative = inhibition, most hits filed as inhibitors; hit rate 0.13% among 410,000; AID 624418;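 note: loss of luciferase light is scored as toxicity; % is set by controls: 0 for no effect and ±100 for the full control effect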
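Here, cytotoxicity is scored as loss of luminescence. The MLSMR collection was tested on cells seeded in medium containing 10% Nu serum, with a 24 hr compound exposure preceded by 12 hours of culture.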
GLP1R inv ag = acts as inverse agonist at human GLP-1 receptor. Potency, µM (doses to about 38.3 µM), without a hit: at the highest dose activity change, negative = inhibition, hits mostly inhibitors. hit rate 1.6% among 410,000. P43220. HEK293 GLP-1R CRE-luciferase, luminescence, 24 h; GLP-1R form is constitutively active. AID 624417; note: % is set by controls: 0 for no effect and ±100 for the full control effect; nearly all actives have a fitted effect of over 55% in size
Target sequence (P43220 whole entry, looked up): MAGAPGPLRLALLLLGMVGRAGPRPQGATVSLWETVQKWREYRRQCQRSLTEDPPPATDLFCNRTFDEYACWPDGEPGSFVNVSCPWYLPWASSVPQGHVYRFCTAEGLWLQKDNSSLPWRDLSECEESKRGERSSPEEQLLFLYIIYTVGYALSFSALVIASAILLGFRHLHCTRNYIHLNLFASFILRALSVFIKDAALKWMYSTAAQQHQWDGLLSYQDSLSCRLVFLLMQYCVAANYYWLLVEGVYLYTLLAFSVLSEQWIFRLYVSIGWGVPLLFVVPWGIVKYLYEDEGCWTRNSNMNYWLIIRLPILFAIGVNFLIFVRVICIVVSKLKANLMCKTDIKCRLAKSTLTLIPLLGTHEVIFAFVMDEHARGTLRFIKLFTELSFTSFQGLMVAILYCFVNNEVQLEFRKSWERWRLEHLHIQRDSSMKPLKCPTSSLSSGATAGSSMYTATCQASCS
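HEK293 cells stably co-expressing constitutively active GLP-1R and a cAMP-responsive luciferase reporter were seeded in DMEM with 10% Nu serum, given compounds after 12 h, and incubated 24 h at 37 deg C. Luminescence was then read.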
Mito fusion act = inhibitors of mitochondrial division or activators of mitochondrial fusion; S. cerevisiae fusion-defective mutant growth rescue, CellTiterGlo 48 h; Potency, µM (highest dose often 46.1 µM), for the others: at the highest dose growth rescue (activation), actives largely listed as activators; hit rate 0.23% among 320,000; AID 485298; note: % of control where 0% means no effect; nearly all actives have a fitted effect of over 45% in size
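Growth-rescue viability read-out: after 48 h at the non-permissive 37C in glycerol/ethanol YPEG, yeast mitochondrial fusion mutants are measured by CellTiterGlo luminescence; compounds (23 nl pinned per well) restoring growth score as division inhibitors or fusion activators.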
BRCA1 expr act = increases BRCA1 expression | MCF7-BRCA1-FFLuc reporter, luminescence, 48 h; response scale: scaled: vehicle 0%, 10 µM genistein 100% | Potency, µM (top dose mostly 46.1 µM), without a hit: at the highest dose activation, usual class: activators | hit rate 1.1% among 380,000; note: nearly all actives have a fitted effect of over 80% in size
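Luminescence from a BRCA1-driven firefly luciferase in MCF7 cells was read after 48 h compound exposure at 37 C. Data normalized against DMSO and a 10microM genistein activation control, then curve-fitted across the titration.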
GLP-1R agonist = activates the human GLP-1 receptor; P43220; HEK293 GLP-1R CRE-luciferase, luminescence, 4-6 h; cells express a hypersensitive GLP-1R form; Potency, µM (titrated, usually from 45.6 µM), for inactives: at the top dose activation, hits mostly activators; hit rate 0.007% among 380,000; AID 624172; note: % of control where 0% means no effect
Starred values were filed as active, the others as inactive; ? = inconclusive; nt = not tested or not shown; ! = not confirmed by another sample; [ ] = another dose, or the depositor's remark. Compounds with a hit are over-represented: about 2.8% of the library has one in this group of screens. Calls come from the whole dose curve; as a rule, active = well fitted curve in the direction sought with a large enough effect; inconclusive = small, poorly fitted or top-dose-only effect, or another doubt; inactive = no such curve, though single readings can be large; an effect the other way counts as inactive or inconclusive. Potency is the fitted concentration of half-maximal effect.

SMILES | GLP1R cytotox | GLP1R inv ag | Mito fusion act | BRCA1 expr act | GLP-1R agonist
CC(=O)Nc1ccc(NC(=O)Cn2cnc3c(cnn3C(C)(C)C)c2=O)cc1 | -10% | 16% | -3% | 15% | 28%
CC(CN1CCOCC1)OC(=O)c1ccc2c(c1)OCCO2 (centres undefined) | -13% | 18% | -26% | 7.9µM* | -1%
COc1cccc(CC(=O)OCC(=O)NNC(=O)c2ccc([N+](=O)[O-])cc2)c1 | 8% | 15% | -2% | -7% | -10%
O=C1NC(=O)/C(=C\c2ccc(Cl)nc2)S1 | 1% | 16% | -7% | ? | -6%
COc1ccccc1C(C)NC(=O)CCC(=O)N1CCN(S(=O)(=O)c2ccc(Cl)cc2)CC1 (centres undefined) | -6% | -14% | nt | -47% | -15%
Cc1ccc(N(C(=O)c2ccn[nH]2)C(C(=O)NC2CCCC2)c2cccs2)cc1 (centres undefined) | nt | nt | 1% | nt | nt
COc1cc(Cl)ccc1OCc1cc(C(=O)N2C[C@H]3CC[C@H]2C3)no1 | -3% | -2% | -1% | 11µM* | 4%
CCC/C=C1/CCCOC(C(=O)NCc2ccccn2)(C(F)(F)F)C1 (centres undefined) | 15% | -20% | nt | 6% | -4%
CC(=O)OC1CCC2(C)C(COc3ccc4ccc(=O)oc4c3)C(C)(O)CCC2C1(C)C (centres undefined) | -16% | 11µM* | 1% | -13% | -1%
CC1CCCCN1C(=O)CSc1nnc(-c2ccccc2F)o1 (centres undefined) | -9% | -7% | 4% | 3.2µM* | 11%
O=[N+]([O-])c1ccc2c(c1)C(N1CCOCC1)/C(=C/COc1ccc3ccccc3c1Br)O2 (centres undefined) | 0% | 2.8µM* | 0% | -52% | -4%
CCOc1ccc(NC(=O)c2nc(S(=O)(=O)Cc3ccccc3F)ncc2Cl)cc1 | ? | 11µM* | nt | -5% | nt
Cc1cc(C(=O)OC(C)C(=O)Nc2nc(-c3ccccc3)cs2)c(C)o1 (centres undefined) | 1% | 10µM* | ? | 17% | 1%
CC1=NN(C(=O)c2csc(C(C)C)c2)C(O)(C(F)(F)F)C1 (centres undefined) | ? | 1.3µM* | 0% | -16% | 2%
C=C1CCN([C@H](C(=O)NCc2ccc(Cl)c(Cl)c2)C(C)C)S(=O)(=O)c2ccccc21 | 0% | 10µM* | -11% | -18% | -7%
CC1(C)CCCN(C(=O)N2c3ccccc3Sc3ccccc32)C1 | -5% | 4.5µM* | -4% | -37% | 6%
COc1ccc(C2NN=C(c3c[nH]c4ccccc34)C2O)cc1 (centres undefined) | -18% | ? | 1% | -26% | 6%
c1ccc2c(C(c3c[nH]c4ccccc34)c3c[nH]c4ccccc34)c[nH]c2c1 | nt | nt | nt | -71% | nt
CC(=O)Nc1cccc(NC(=O)c2cc3ccccc3o2)c1 | 1% | 31% | -2% | 8.9µM* | -2%
O=C(Cc1ccc(F)cc1)Nc1ccccc1Sc1ccccc1 | 10% | ? | 29% | -6% | 17%
COc1cccc(C(=O)O/N=C(\N)c2ccncc2)c1OC | -4% | 1% | -2% | ? | 6%
CC(=O)Nc1cccc(C(=O)/C=C/c2cccs2)c1 | -39% | ? | 10µM* | -18% | -11%
CSc1nnc2c(n1)[nH]c1c(C)cccc12 | -7% | 57% | -1% | 18% | 1%
CC(=O)Nc1ccc(-c2csc(NC(=O)Cc3cccc(F)c3)n2)cc1 | 8% | 11µM* | 4% | -6% | 11%
CCOC(=O)c1ccc(NC(=O)Cc2noc3ccc(C)cc23)cc1 | -3% | ? | nt | nt | nt
SMILES | GLP1R cytotox | GLP1R inv ag | Mito fusion act | BRCA1 expr act | GLP-1R agonist
CCCCCCCCN1C(=O)[C@H](CC(=O)NCc2cccs2)C[C@@]2(C(=O)OC)CCCCC=C12 | -6% | ? | nt | -49% | -4%
O=C(Cn1nnc(-c2cccc(C(F)(F)F)c2)n1)N1CCOCC1 | 2% | 4% | -3% | 12% | 1%
Cc1cc(Cl)ccc1NNC(=O)CCc1ccccc1 | 9% | 4.5µM* | -2% | -12% | -2%
C/C(Cn1cnc([N+](=O)[O-])n1)=N/NC(=O)COc1ccccc1Cl | -2% | -22% | -2% | -16% | 6%
N/C(CCS(=O)(=O)c1ccc(Cl)cc1)=N\OC(=O)c1ccccc1C(F)(F)F | 10µM* | ? | -15% | -50% | 31%
O=C(NCC1CCCO1)c1cc2c([nH]c3ccccc32)c(-c2cccc(Br)c2)n1 (centres undefined) | -16% | ? | 1% | -75% | -1%
CC(=C/c1ccccc1)/C=C1/SC(N2CCOCC2)=NC1=O | -23% | -10% | 4% | 11µM* | -3%
COc1ccccc1C(=O)NCC(c1cccs1)N1CCc2ccccc21 (centres undefined) | 0% | 10µM* | ? | -21% | -4%
CN1CCN(C(=S)NC(=O)c2cccc([N+](=O)[O-])c2)CC1 | ? | ? | 3% | 17% | -3%
Brc1ccc(-c2csc(N3CCCCCC3)n2)cc1 | 1% | 1% | -11% | ? | 14%
CC1CC(C)CN(c2ncc3c(n2)CC(c2ccccc2)CC3=O)C1 (centres undefined) | -2% | ? | ? | -4% | 0%
C[C@@H]1CC=C[C@H]2[C@H]1C(=O)N(Cc1ccccc1)[C@H]2c1ccc(-c2ccc(F)cc2)cc1F | 3% | ? | -37% | -4% | 13%
O=C(c1ccc(S(=O)(=O)c2ccccc2Cl)c([N+](=O)[O-])c1)N1CCN(Cc2ccccc2)CC1 | -28% | ? | 24% | -94% | -22%
Cc1cccc(C)c1NC(=S)Nc1ccc(F)cc1 | -5%[7.66 µM] | -18%[7.66 µM] | 1% | -16% | 4%
Cc1[nH]n(-c2cccc(Cl)c2)c(=O)c1C=NCC(C)C | 0% | -14% | 16% | 10µM* | 18%
CCOc1cccc(CC(=O)N2CCc3c([nH]c4ccccc34)C2c2ccc(Cl)cc2)c1OCC (centres undefined) | -14% | 10µM* | nt | nt | nt
C/C(=N\Nc1nccnc1Cl)c1ccc(O)cc1 | ? | -29% | -3% | 68% | 5%
Oc1ccc(N=Nc2ccc3c(c2)OCCO3)c2ncccc12 | 10µM* | ? | 10% | -84% | -1%
Cn1cc(-c2nc3ccccc3[nH]2)c2ccccc21 | -20% | ? | 2% | 11µM* | 6%
O=C(COc1ccc(Cl)cc1Cl)NC(=O)NC1CCCC1 | -2% | ? | 16% | 4µM* | 27%
COc1ccc(N2C(=O)C3CCCN3C2c2ccc(C)o2)cc1Cl (centres undefined) | -6% | 0% | -1% | 1% | 12%
O=C(Nc1sc2c(c1C(=O)O)CCCCC2)c1ccccc1 | -26% | ? | ? | -15% | -2%
CCCOc1ccc(NC(=O)CC2C(=O)N(CC)C(=S)N2CCCN2CCN(Cc3ccccc3)CC2)cc1 (centres undefined) | ? | 7.1µM* | 2% | -26% | -3%
COc1ccc(-c2cc(C(=O)NCc3ccc(C(F)(F)F)cc3)[nH]n2)c(C)c1 | -12% | ? | nt | -5% | -3%
